# Reference: PubChem BioAssay AID932 (The Scripps Research Institute Molecular Screening Center, 2007)
# About 5,100 (2.5%) of roughly 200,000 compounds were called active.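 Rule for the calls: active = activation above the screen-wide mean activation plus 3 SD (cut at about 130% in these data); inactive = the rest.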 For the sample, actives were picked, then their nearest neighbours and some compounds at random.
# Experiment: potentiators of IFN-gamma driven STAT1 reporter – cell-based, HTS, luciferase reporter, primary screen (AID 932);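 note: raw ratio to IFN-gamma control signal so 100% means no change and 0% no light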
# Settings: NIH 3T3 STAT1-luciferase reporter, luminescence, at 5.5 µM, hits give high values, 100% = IFN-gamma alone, no compound
row,Structure (SMILES),activation (% of control)
1,O=c1c(-c2ccccc2)coc2cc(O)ccc12,137% (active)
2,N#C/C(=C/c1cccc([N+](=O)[O-])c1)c1nnc2n1CCCCC2,100% (inactive)
3,CC(=O)Cn1ncc(N2CCOCC2)c(Br)c1=O,104% (inactive)
4,CC(C)C(c1nnnn1C(C)(C)C)N1CCN(Cc2cccnc2)CC1 (centres undefined),98.8% (inactive)
5,COc1cccc(C(=O)Nc2cccnc2)c1OC,96.6% (inactive)
6,O=C(NCCCn1ccnc1)c1cc(-c2ccccc2)on1,161% (active)
7,CCn1cc(CN2CCCC(CNS(=O)(=O)Cc3ccccc3)C2)cn1 (centres undefined),89.7% (inactive)
8,O=C(COC(=O)c1ccccn1)Nc1cccc2ccccc12,103% (inactive)
9,O=C(c1cc(-c2ccccc2O)on1)N1CCCC1,108% (inactive)
10,Cc1occc1C(=O)NNC(=S)NCC(C)C,102% (inactive)
11,O=C(Nc1nc2ccccc2s1)c1ccc2c(c1)OCO2,130% (active)
12,Cc1cccc(N(CC(=O)Nc2ccc(-c3nc4ccc(C)cc4s3)cc2)S(C)(=O)=O)c1,142% (active)
13,CCC(CC)c1nnc(NC(=O)c2nn(C)c(=O)c3ccccc23)s1,102% (inactive)
14,O=C(Cn1nnc(-c2ccccc2)n1)NCc1ccccc1,100% (inactive)
15,O=C(COc1ccccc1Cl)Nc1ccc(C(=O)c2ccc(C(=O)O)cc2)cc1,98% (inactive)
16,O=C(O)Cc1sc(-c2ccccc2)nc1-c1cccs1,108% (inactive)
17,CCNC(=O)N1c2ccccc2Sc2ccccc21,98% (inactive)
18,COc1ccc(-c2csc(Nc3ccccn3)n2)cc1,110% (inactive)
19,CCc1ccc2c(c1)C(c1ccc([N+](=O)[O-])cc1)=NNC(c1ccccc1)=N2,95.2% (inactive)
20,CCOc1ccc(C(C)=O)cc1CSc1nnc(-c2ccncc2)n1CCOC,99.7% (inactive)
21,O=C(Nc1cccc(CCc2ccccn2)c1)c1ccc(Cl)cc1,96.1% (inactive)
22,Cn1c(=O)c2c(nc(N3CCCCCC3)n2CC(=O)c2ccc(Br)cc2)n(C)c1=O,94.8% (inactive)
23,CCOC(=O)C1(CCOc2ccccc2)CCN(C(=O)c2cncs2)CC1,99.2% (inactive)
24,CCN1CC(CN(C)Cc2nc(-c3ccc(Cl)cc3)no2)CC1=O (centres undefined),96.3% (inactive)
25,CCOC(=O)C1(Cc2ccccc2C(F)(F)F)CCN(C(=O)c2cc(C)n(C)n2)CC1,131% (active)

row,Structure (SMILES),activation (% of control)
1,COc1cccc(OC)c1C(=O)Nc1ccc(N2CCCCC2)cc1,103% (inactive)
2,Cc1cccc(-n2c(O)c(C=Nc3ccccc3N)c(=O)[nH]c2=O)c1,156% (active)
3,O=C(CSc1nnnn1-c1ccc(O)cc1)N1N=C(c2ccc3ccccc3c2)CC1c1ccccc1 (centres undefined),110% (inactive)
4,COc1ccc2nc(Nc3nc(-c4cc5ccccc5oc4=O)cs3)sc2c1,103% (inactive)
5,Cn1c(=NC(=O)C2CC2)sc2cc(F)cc(F)c21,108% (inactive)
6,Cc1nc2ccc(C(=O)O)cc2[nH]1,96.9% (inactive)
7,CC(=O)c1sc(N/N=C/c2ccc(C(C)C)cc2)nc1C,158% (active)
8,Cc1ccc(NC(=S)NCc2ccccc2Cl)c(C)c1,96.8% (inactive)
9,Cc1csc(NC(=O)CSc2ccc(-c3ccc(F)cc3)nn2)n1,112% (inactive)
10,COc1ccc(NC(=O)/C(C#N)=C\c2cc(OC)c(OCc3ccc(C(=O)O)cc3)cc2Br)cc1,96.6% (inactive)
11,COc1ccc(N/N=C2/CCCCC2=O)cc1,105% (inactive)
12,CCOC(=O)N1CCN(C(=O)C2CCN(Cc3ccc(OC)cc3OC)CC2)CC1,94.7% (inactive)
13,Cc1ccc(NC(=O)c2ccc(S(=O)(=O)NCC3CCCO3)cc2)cc1C (centres undefined),103% (inactive)
14,CN(C)S(=O)(=O)N1CCN(c2ccc([N+](=O)[O-])cc2)CC1,110% (inactive)
15,CCCC(=O)N=c1sc2cccc(F)c2n1C,114% (inactive)
16,COc1ccc2nc(Nc3nc4ccc(NC(C)=O)cc4s3)sc2c1,109% (inactive)
17,COc1ccc(/C=N/S(=O)(=O)c2ccccc2)cc1OC,107% (inactive)
18,CCOC(=O)c1cnc2[nH]c3ccccc3n2c1=O,104% (inactive)
19,O=C1/C(=C\c2ccccc2Cl)SC(=S)N1CCC(=O)N1CCCc2ccccc21,98.2% (inactive)
20,COc1ccc(NC(=O)Nc2ccc3nsnc3c2)cc1,146% (active)
21,O=C(CSc1nnc2ccccn12)c1ccccc1,123% (inactive)
22,COCCN(CCOC)C(=S)Nc1ccccc1Cl,91.7% (inactive)
23,O=C(CSc1nc2ccccc2[nH]1)c1cccs1,136% (active)
24,CCc1nnc(NC(=O)c2cccs2)s1,134% (active)
25,O=C(NCc1ccccn1)Nc1ccc(F)cc1,108% (inactive)

row,Structure (SMILES),activation (% of control)
1,CCOC(=O)C1=C(CC)OC(N)=C(C#N)C1c1ccc(F)cc1F (centres undefined),76.9% (inactive)
2,Cc1ccc(OCC(=O)NC(C)c2ccccc2)c([N+](=O)[O-])n1 (centres undefined),117% (inactive)
3,Cc1cc(C)c2nc(NC(=O)C3CCCO3)sc2c1 (centres undefined),151% (active)
4,CCOC(=O)c1ccc(NC(=S)N2CCCC2)cc1,100% (inactive)
5,CCCOc1ccc(NC(=O)C2OC3OC(C)(C)OC3C3OC(C)(C)OC23)cc1 (centres undefined),95.5% (inactive)
6,Cc1ccc(C)c(NC(=O)CCC(=O)NNC(=O)c2cccs2)c1,101% (inactive)
7,CN(C)c1ccnc(Nc2ccc(F)cc2)c1C#N,98.2% (inactive)
8,O=[N+]([O-])c1ccc(NCCCO)c(C(F)(F)F)c1,105% (inactive)
9,O=C(CSc1cccc[n+]1[O-])NCCCc1ccccc1,91.9% (inactive)
10,COc1ccccc1-c1cc(C(=O)N2CCCCC2)no1,164% (active)
11,CCOC(=O)C1CCN(CCC(=O)Nc2cccc(C)c2)CC1,98.8% (inactive)
12,Cc1ccc(SCCN2C(=O)NC(C)(C)C2=O)cc1,103% (inactive)
13,COc1ccc(C2CC(c3cccs3)Nc3nnnn32)cc1 (centres undefined),87.6% (inactive)
14,O=C(OCc1ccc(Br)cc1)c1cccc(-c2nnc(-c3ccccc3)o2)c1,112% (inactive)
15,Cc1c(C(=O)Nc2ccccc2)sc2nc3n(c(=O)c12)CCCCC3,130% (active)
16,Cc1nc(Cl)c2oc3ccccc3c2n1,103% (inactive)
17,COc1ccc(-c2nn(-c3ccccc3)cc2/C=C\C(=O)N2CCOCC2)cc1[N+](=O)[O-],102% (inactive)
18,O=C(Cc1c(F)cccc1Cl)Nc1ccc(-n2cnnn2)cc1,98.6% (inactive)
19,COCc1ccc(C(=O)N2CCc3c([nH]c4ccccc34)C2c2ccccn2)s1 (centres undefined),94% (inactive)
20,O=C(O)CCCCCNc1ncnc2ccc(Br)cc12,104% (inactive)
21,Cc1cc(NS(=O)(=O)c2ccc(NC(=O)c3cccc(OC(F)F)c3)cc2)nc(C)n1,105% (inactive)
22,COc1ccc(-c2noc(-c3cccc(OC)c3OC)n2)cc1OC,144% (active)
23,COc1ccc(/C=C/C(=O)Nc2ccc3c(c2)OCCO3)cc1OC,96.8% (inactive)
24,COc1cc(SC)ccc1C(=O)Nc1nc(C)cs1,12.9% (inactive)
25,Cc1c(Cl)cnc(NC(=O)COC(=O)c2ccc(S(=O)(=O)NCc3ccco3)cc2)c1Cl,101% (inactive)

row,Structure (SMILES),activation (% of control)
1,Cc1ccc(OCc2nnc(SC3CCc4ccccc4C3=O)n2C)cc1 (centres undefined),105% (inactive)
2,CC(=O)OC(C(=O)NC1CCCCC1)c1ccccc1 (centres undefined),95.8% (inactive)
3,C/C(=N\NC(=O)c1cccc(N2CCCC2=O)c1)c1ccc(N)cc1,113% (inactive)
4,CCC(=O)NC(=S)Nc1ccc(NC(=O)c2ccco2)c(Cl)c1,109% (inactive)
5,Cc1cccc2c1N(CCOc1ccccc1)C(=O)C2=O,99% (inactive)
6,O=C(O)Cc1ccc(NC(=O)c2cccs2)cc1,89.8% (inactive)
7,CC(C)C(=O)OCC(=O)Nc1ccc2c(c1)CCC2,101% (inactive)
8,Cc1cc(/C=N/NC(=O)c2cccnc2)c(C)n1CC(C)C,139% (active)
9,O=C(Nc1ccc2sc3ccccc3c(=O)c2c1)c1ccccc1Cl,144% (active)
10,O=C(COC(=O)CC1CC2CCC1C2)NC(=O)NC1CCCC1 (centres undefined),101% (inactive)
11,Cc1cccc(-n2ncc3c(N4CCc5ccccc54)ncnc32)c1,113% (inactive)
12,Cc1cccc(-c2noc(-c3ccc(F)cc3)n2)c1,152% (active)
13,O=c1c2c(nc3n1CCCCC3)sc1c(O)cccc12,104% (inactive)
14,CN(C(=O)CSc1nnnn1-c1ccccc1)C1CCCCC1,103% (inactive)
15,CNC(=O)NC(=O)CSc1nnc(-c2ccc(F)cc2)n1CC1CCCO1 (centres undefined),103% (inactive)
16,CC(C)(C)NC(=O)NC(=O)COC(=O)Cc1ccc(Cl)cc1Cl,103% (inactive)
17,CN(C)/C=C/C(=O)c1cnc2sccn2c1=O,105% (inactive)
18,O=C(CCS(=O)(=O)c1cccc2nsnc12)N1CCN(c2ccccc2F)CC1,106% (inactive)
19,CC(OC(=O)c1ccc2ccccc2n1)C(=O)c1ccccc1 (centres undefined),138% (active)
20,Cc1ccnc(NC(=O)c2ccc(NC(=O)c3ccco3)cc2)c1,129% (active)
21,CC(C)Cc1cc(C(=O)Nc2cc(Br)ccc2O)no1,101% (inactive)
22,COC(=O)c1ccc(NCC(=O)c2ccccc2)cc1,133% (active)
23,Cc1cc(C)nc(NS(=O)(=O)c2ccc(N/C=C\C(=O)c3cccs3)cc2)n1,135% (active)
24,CC(C)(C)C1CCC(=NNC(=O)c2cc(-c3ccccc3)n[nH]2)CC1 (centres undefined),113% (inactive)
